The source made the active and inactive calls. The calls were made as follows: active = hit-call score of the fitted dose curve at least 0.9, where 1 is the maximum; inconclusive = response in the unintended direction; inactive = score below 0.9.
test: LTEA_HepaRG_LDH_cytotoxicity: Cytotoxicity Assessment in the Life Technologies and Expression Analysis (LTEA) Assay (AID 2283563)
Experimental: LTEA_HepaRG is a cell based, multiplexed-readout assay that uses HepaRG, a human liver cell line, with measurements taken at 48 hours after chemical dosing on a 96-well plate.LTEA_HepaRG_LDH_cytotoxicity is one of 102 assay component(s) measured in the LTEA HepaRG cell culture assay. It is a marker of cell viability / cytotoxicity.Data from the assay component LTEA_HepaRG_LDH_cytotoxicity was analyzed into 1 endpoint. This assay endpoint, LTEA_HepaRG_LDH_cytotoxicity, was analyzed in the positive fitting direction relative to DMSO as the negative control and baseline of activity. Using a type of inducible reporter, measures of mRNA induction for loss-of-signal activity can be used to understand cell death. To generalize the intended target to other relatable targets, this assay endpoint is annotated to the cell cycle intended target family, where the subfamily is proliferation.
A total of 1060 chemcials from the ToxCast library were tested in eight-point concentration-response experiments. Cell culture and cytotoxicity assays were conducted at Thermo Fisher Scientific's Custom Services facility (Madison, WI). A single lot of human HepaRG cells (Thermo Fisher Scientific, Frederick, MD) was used for the cell culture experiments. 96-well format collagen type I coated plates of human HepaRG cells were prepared using established methods. Briefly, cryopreserved HepaRG cells were thawed, plated at a density of approximately 100,000 cells/well in HepaRG Thaw, Plate, and General Purpose media (HPRG770, Thermo Fisher Scientific), and incubated for 48 hours. 0.5% DMSO was selected as vehicle control to balance the requisite need of DMSO in HepaRG cultures to maintain differentiation (for example, baseline metabolism, proportions of hepatocytes vs. cholangiocytes), while enabling further hepatic receptor pathway activation (for example, PXR and CAR) in response to chemical exposure. 48 hours after plating, the culture medium was replaced with HepaRG Serum-Free Incudtion Media. Cells were exposed to each test chemical in duplicate and maintained in CO2 incubators for another 48 hours. Chemical plates were thawed to room temperature and 200x concentrations of treatment groups were prepared. 8-point conentration-reponse curves were made with the highest exposure at 100 uM, followed by half-log dilutions, all in 0.5% DMSO. Each test plate contained variouse controls, induction positive controls (1mM phenobarbital), cytotoxicity positive controls ([…] aflatoxin B1), vehicle controls (0.5% DMSO), and total lysis controls (0.5% DMSO). Cell morphology images were taken using an Essen IncuCyte FLR automated microscope, with six 96-well plates imaged in about 24 minutes. Images were captured and exported and JPEG files. Spent culture media was transfered to black-well plates for the LDH assay, and remaining media was sorted at -80 C for later use. Cells were treated with RLT buffer and frozen until shipped for gene expression analysis. Total RNA was isolated from the cell suspension in 75 uL of Buffer RLT (Qiagen, Germantown, MD 20874) by Quintiles/Expression Analysis (Durham, NC) using a custom isolation procedure. Total RNA from each plate well was transferred to a preamplification plate. Fluidigm's 96.96 Dynamic ArrayTM (Fluidigm, Amsterdam, the Netherlands) technology was used for gene expression analyses by quantitative reverse transcription polymerase chain reaction (qRT-PCR, performed by Quintiles/Expression Analysis, Durham, NC)89. Standard TaqManTM Assays (Applied Biosystems/ThermoFisher Scientific, Foster City, CA) were used to assess the expression of 93 genes selected based on their selectivity and sensitivity to important hepatic receptors known to be modulated by environmental chemicals; importance in human hepatocyte functionality; and hepatotoxicity. […]

Structure (SMILES) | outcome | AC50
CC(C)(OO)c1ccccc1 | inactive | –
CCN1CCC2(CC1)COc1cc3c(cc12)N(C(=O)c1ccc(-c2ccc(-c4nnc(C)o4)cc2C)cc1)CC3 | – | 24.6 µM (active)
O=C(Nc1ccc2[nH]ccc2c1)c1cc2cc(F)ccc2n1Cc1cccc(F)c1 | – | 38.3 µM (active)
Cc1ccccc1N | inactive | –
CCC(=O)C(CC(C)N(C)C)(c1ccccc1)c1ccccc1 (stereo unspecified) | inactive | –
CC(C)(c1ccccc1)c1ccc(O)c(C(C)(C)c2ccccc2)c1 | – | 72.2 µM (active)
NC(=O)O | inactive | –
CC(=O)[O][Hg][c]1ccccc1 | – | 0.688 µM (active)
C=C(C)C(=O)[O][Sn]([CH2]CCC)([CH2]CCC)[CH2]CCC | – | 4.2 µM (active)
CC12CC1(C)C(=O)N(c1cc(Cl)cc(Cl)c1)C2=O (stereo unspecified) | inactive | –
C=CC(=O)OCCCCCC(C)C | inactive | –
O=[N+]([O-])c1ccc(O)c([N+](=O)[O-])c1 | – | 88.5 µM (active)
ClC1(Cl)C2(Cl)C3(Cl)C4(Cl)C(Cl)(Cl)C5(Cl)C3(Cl)C1(Cl)C5(Cl)C24Cl (stereo unspecified) | inactive | –
COc1cc(-c2ccc(N)c(OC)c2)ccc1N | inactive | –
O=C(O)C(F)(F)C(F)(F)C(F)(F)C(F)(F)C(F)(F)C(F)(F)C(F)(F)C(F)(F)C(F)(F)C(F)(F)F | inactive | –
Oc1cccc2cccnc12 | inactive | –

Structure (SMILES) | outcome | AC50
CCC(C)(C)c1ccc(O)c(C(C)(C)CC)c1 | inactive | –
CCCCCCCCc1ccc(O)cc1 | inactive | –
C[C@@H]1C[C@@H]([C@H](O)CC2CC(=O)NC(=O)C2)C(=O)[C@@H](C)C1 | – | 45.1 µM (active)
CCOP(=S)(OCC)Oc1nc(Cl)c(Cl)cc1Cl | inactive | –
O=C(O)C(F)(F)C(F)(F)C(F)(F)C(F)(F)C(F)(F)C(F)(F)F | inactive | –
ClCC(Cl)CCl | inactive | –
O=c1[nH]c(=O)[nH]c(=O)[nH]1 | inactive | –
O=C1C2(Cl)C3(Cl)C4(Cl)C(Cl)(Cl)C5(Cl)C3(Cl)C1(Cl)C5(Cl)C24Cl (stereo unspecified) | – | 72.1 µM (active)
CC(C)(C)c1cc(O)ccc1O | inactive | –
O=C(O)C(Cl)(Cl)Cl | inactive | –
CCOP(=S)(OCC)SCSP(=S)(OCC)OCC | inactive | –
CN(C)N=O | inactive | –
CC(C)(C)CC(C)(C)c1ccc(O)cc1 | – | 77 µM (active)
Cn1sc(Cl)cc1=O | inactive | –
C[C@]12CCC(=O)C[C@@H]1CC[C@@H]1[C@@H]2CC[C@]2(C)[C@@H](O)CC[C@@H]12 | inactive | –
